The text below walks through data of ChEMBL document CHEMBL1157539, “Thousands of chemical starting points for antimalarial lead identification” (Nature, 2010).

For experiment [1], the system named is Plasmodium falciparum. Description: GSK_TCMDC: Inhibition of Plasmodium falciparum 3D7 in whole red blood cells, using parasite LDH activity as an index of growth. Test compounds present at 2uM. Type of experiment: functional.
Experiment [2] relates to Plasmodium falciparum. Description: GSK_TCMDC: Inhibition of Plasmodium falciparum Dd2 in whole red blood cells, using parasite LDH activity as an index of growth. Test compounds present at 2uM. Type of experiment: functional.

Several values for one entry are separate records, joined by “and”; a condition that tells them apart may be missing. Identical values can stand only once.

With `Nc1nc(N)c2c(Sc3ccc(F)cc3)cccc2n1`, the Inhibition in the experiment with Plasmodium falciparum [1] is listed as 88%; with Plasmodium falciparum [2], 0%.
Taken in the same sequence, the figures for `Cl.Oc1c(CNC2CCCCC2)cc(Cl)c2ccccc12` were 98% and 100%.
The matching figures for `CCC(C)c1cnc2nc(N)nc(N)c2c1C` (centres undefined): 97% and 1%.
Consider `COc1ccc2ncc(F)c(C(O)CN3CCC(NCc4ccc5c(n4)NC(=O)CO5)CC3)c2c1.Cl` (centres undefined), for which the Inhibition with Plasmodium falciparum [1] is 99% and 100%; in the experiment on Plasmodium falciparum [2] it was 51% and 88%.
Regarding `CCCc1ccc(Cc2cnc3nc(N)nc(N)c3c2C)cc1`, the Inhibition worked out at 98% with Plasmodium falciparum [1] and 0% in the experiment with Plasmodium falciparum [2].
The matching figures for `CCCCNCCOc1ccc(-c2nc(-c3ccccc3)c(-c3ccccc3)[nH]2)cc1`: 100% and 34%.
Taken in the same sequence, the figures for `CC(=O)Nc1ccc(OCCCCCOc2ccc(NC(C)=O)cc2Cl)c(Cl)c1` were 93% and 0%.
With `COc1cc(Cc2cnc(N)nc2N)cc(OCCCCCCN)c1OC.Cl`, the Inhibition stood at 96% in the experiment with Plasmodium falciparum [1] and 0% with Plasmodium falciparum [2].
The matching figures for `COc1cc(Cc2cnc(N)nc2N)cc(OCCCC(=O)O)c1OC`: 84% and 0%.
Taken in the same sequence, the figures for `Cc1nc(C)c(-c2cccc(Oc3ccc(Cl)cc3)c2)c(O)c1Br` were 96% and 97%.
The matching figures for `Nc1nc(N)c2c(ccc3[nH]c(-c4ccccc4Cl)nc32)n1`: 100% and 100%.
In the case of `Cc1nc2nc(N)nc(N)c2c(C)c1Cc1ccc([N+](=O)[O-])cc1.Cl`, the values for the Inhibition in the experiment with Plasmodium falciparum [1] and in the experiment with Plasmodium falciparum [2] were 98% and 11%, respectively.
The matching figures for `CCOc1cc(Cc2cnc(N)nc2N)cc(Br)c1OC`: 83% and 3%.
Taken in the same sequence, the figures for `Cl.c1ccc2c(c1)cc(CNCCCN1CCN(CCCNCc3cc4ccccc4c4ccccc34)CC1)c1ccccc12` were 100% and 98%.
The matching figures for `Cc1nc2ccc(S(=O)(=O)Nc3ccc(C(=O)N[C@@H](CCC(=O)O)C(=O)O)cc3)cc2c(=O)[nH]1`: 94% and 2%.
Consider `CCc1ccc(Cc2cnc3nc(N)nc(N)c3c2C)cc1CC`, for which the Inhibition was 97% with Plasmodium falciparum [1] and 0% in the experiment on Plasmodium falciparum [2].
Taken in the same sequence, the figures for `Nc1nc(N)c(-c2ccccc2)c(=O)[nH]1` were 83% and 0%.
The matching figures for `CCCCNCc1ccc(OCc2cccc(COc3ccc(CNCCCC)cc3I)c2)c(I)c1.Cl`: 87% and 13%.
Turning to `Cc1ccc(Cc2cccc3nc(N)nc(N)c23)cc1`, the Inhibition is given as 92% with Plasmodium falciparum [1] and 0% with Plasmodium falciparum [2].
The matching figures for `Cc1nc(C)c(-c2ccc(Oc3cccc(OC(F)(F)F)c3)cc2)c(O)c1Br`: 100% and 96%.
The matching figures for `Cc1nc(C)c(-c2ccc(-c3ccc(F)cc3)cc2)c(O)c1Cl`: 96% and 96%.
Take `COc1cc(Cc2cnc(N)nc2N)cc(OCCCS(=O)(=O)O)c1OC`: the Inhibition is 88% with Plasmodium falciparum [1] and 0% in the experiment on Plasmodium falciparum [2].
The matching figures for `COc1cc(Cc2cnc3nc(N)nc(N)c3c2C)cc(OC)c1OC`: 95% and 98%.
Taken in the same sequence, the figures for `COc1cc(Cc2cnc(N)nc2N)cc(OCCCCC#N)c1OC` were 86% and 0%.
The matching figures for `CN(C)S(=O)(=O)n1ncc2c3c(N)nc(N)nc3ccc21.Cl`: 96% and 0%.
Turning to `Cl.c1ccc2c(NCCOCCNc3c4ccccc4nc4ccccc34)c3ccccc3nc2c1`, the values for the Inhibition with Plasmodium falciparum [1] and with Plasmodium falciparum [2] were 94% and 0%, respectively.
The matching figures for `Cc1[nH]c(C)c(-c2ccc(Oc3ccc(Cl)cc3)cc2)c(=O)c1Cl`: 91% and 16%.
Taken in the same sequence, the figures for `N=C(NCC1CC1c1ccccc1)c1cccc(C(=N)NCC2CC2c2ccccc2)n1` (centres undefined) were 95% and 0%.
The matching figures for `Cl.c1ccc(CN2CCN(CCCCNc3c4ccccc4nc4ccccc34)CC2)cc1`: 100% and 100%.
As to `CCCCCCCN(Cc1ccc(OC(C)(C)C(=O)OCC)cc1)C(=O)Nc1ccc(Cl)cc1OCC`, the Inhibition with Plasmodium falciparum [1] came out at 95%; with Plasmodium falciparum [2], 89%.
The matching figures for `Cc1nc(NCc2ccccc2)cc(Nc2cc(NCc3ccccc3)nc(C)n2)n1`: 90% and 32%.
The matching figures for `CCCCCCOc1ccc2ccccc2c1CNCCCCCCNCc1c(OCCCCCC)ccc2ccccc12.CS(=O)(=O)O`: 85% and 55%.
The matching figures for `CCC1=C(CC2NCCc3cc(OC)c(OC)cc32)CC2c3cc(OC)c(OC)cc3CCN2C1` (centres undefined) [DIHYDROEMETINE]: 100% and 100%.
On to `N=C(N)NC(=O)Nc1ccc(Cl)c(C(F)(F)F)c1`, for which the Inhibition was 100% with Plasmodium falciparum [1] and 13% with Plasmodium falciparum [2].
The matching figures for `Nc1ncc(-c2ccc(F)c(Cl)c2)c(N)n1`: 83% and 0%.
On to `CCN(CC)CCNc1cc(C)nc(NC(=N)Nc2ccc(Cl)cc2)n1.Cl`, for which the results for the Inhibition with Plasmodium falciparum [1] and in the experiment on Plasmodium falciparum [2] were 100% and 0%, respectively.
For the molecule `CCN(c1ccc(O)c(CN2CCCCC2)c1)c1ccc([N+](=O)[O-])cn1.Cl`, the Inhibition in the experiment with Plasmodium falciparum [1] worked out at 94%; in the experiment with Plasmodium falciparum [2] it was 64%.
